{"source": "the supplement of paper PMC8728848", "assay_in_all_cases": "glycan array binding signal (z-score within array); higher = stronger binding", "details_in_all_cases": "glycan notation: IUPAC condensed, linker removed", "key": {"[1]": {"target": "Fuc(a1-2)Gal(b1-3)GalNAc(b1-3)Gal", "method_in_brief": "(§1)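 Glycan array binding is given as a within-array Z-score, which can be read as non-binding when negative. The arrays, 3228 of them, came from the Consortium for Functional Glycomics database and were retained only where the protein sequence was available. Z-scores were averaged across arrays of the same protein sequence at different concentrations or buffers and across linkers.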"}, "[2]": {"target": "Fuc(a1-2)Gal(b1-4)GlcNAc(b1-3)Gal(b1-4)GlcNAc", "method_in_brief": "as §1"}, "[3]": {"target": "Fuc(a1-2)Gal(b1-4)GlcNAc(b1-3)Gal(b1-4)GlcNAc(b1-3)Gal(b1-4)GlcNAc", "method_in_brief": "as §1"}, "[4]": {"target": "Fuc(a1-2)Gal(b1-4)[Fuc(a1-3)]GlcNAc(b1-3)Gal(b1-4)[Fuc(a1-3)]GlcNAc(b1-3)Gal(b1-4)[Fuc(a1-3)]GlcNAc", "method_in_brief": "as §1"}, "[5]": {"target": "Fuc(a1-2)[Gal(a1-3)]Gal(b1-4)Glc", "method_in_brief": "as §1"}, "[6]": {"target": "Fuc(a1-2)[Gal(a1-3)]Gal(b1-4)[Fuc(a1-3)]GlcNAc", "method_in_brief": "as §1"}, "[7]": {"target": "Fuc(a1-2)[GalNAc(a1-3)]Gal(b1-4)GlcNAc", "method_in_brief": "as §1"}, "[8]": {"target": "Fuc(a1-2)[GalNAc(a1-3)]Gal(b1-4)[Fuc(a1-3)]GlcNAc", "method_in_brief": "as §1"}, "[9]": {"target": "Gal(b1-2)Gal", "method_in_brief": "as §1"}, "[10]": {"target": "Gal(b1-3)GalNAc(b1-4)Gal(b1-4)Glc", "method_in_brief": "as §1"}, "[11]": {"target": "Gal(b1-4)Glc6S", "method_in_brief": "as §1"}, "[12]": {"target": "Gal3S6S(b1-4)GlcNAc6S", "method_in_brief": "as §1"}, "[13]": {"target": "Gal6S(b1-4)GlcNAc", "method_in_brief": "as §1"}, "[14]": {"target": "GlcNAc(b1-3)Gal(b1-4)GlcNAc", "method_in_brief": "as §1"}, "[15]": {"target": "GlcNAc(b1-4)[GlcNAc(b1-6)]GalNAc", "method_in_brief": "as §1"}, "[16]": {"target": "Man(a1-2)Man(a1-2)Man(a1-3)Man", "method_in_brief": "as §1"}, "[17]": {"target": "Neu5Ac(a2-3)Gal(b1-3)GalNAc(b1-3)Gal(a1-4)Gal(b1-4)Glc", "method_in_brief": "as §1"}, "[18]": {"target": "Neu5Ac(a2-3)Gal(b1-3)GalNAc6S", "method_in_brief": "as §1"}, "[19]": {"target": "Neu5Ac(a2-3)GalNAc(b1-4)GlcNAc", "method_in_brief": "as §1"}, "[20]": {"target": "Neu5Ac(a2-6)Gal(b1-4)GlcNAc", "method_in_brief": "as §1"}, "[21]": {"target": "Neu5Ac(a2-6)Gal(b1-4)GlcNAc(b1-3)Gal(b1-4)[Fuc(a1-3)]GlcNAc(b1-3)Gal(b1-4)[Fuc(a1-3)]GlcNAc", "method_in_brief": "as §1"}, "[22]": {"target": "Neu5Ac9Ac(a2-6)Gal(b1-4)GlcNAc", "method_in_brief": "as §1"}, "[23]": {"target": "Fuc(a1-2)Gal(b1-4)Glc", "method_in_brief": "as §1"}, "[24]": {"target": "Fuc(a1-2)Gal(b1-4)GlcNAc(b1-2)Man(a1-3)[Fuc(a1-2)Gal(b1-4)GlcNAc(b1-2)Man(a1-6)]Man(b1-4)GlcNAc(b1-4)[Fuc(a1-6)]GlcNAc", "method_in_brief": "as §1"}, "[25]": {"target": "Fuc(a1-2)[Gal(a1-3)]Gal(b1-3)GalNAc(b1-3)Gal(a1-4)Gal(b1-4)Glc", "method_in_brief": "as §1"}, "[26]": {"target": "Fuc(a1-2)[Gal(a1-3)]Gal(b1-3)GlcNAc", "method_in_brief": "as §1"}, "[27]": {"target": "Fuc(a1-2)[Gal(a1-3)]Gal(b1-4)GlcNAc(b1-2)Man(a1-3)[Fuc(a1-2)[Gal(a1-3)]Gal(b1-4)GlcNAc(b1-2)Man(a1-6)]Man(b1-4)GlcNAc(b1-4)GlcNAc", "method_in_brief": "as §1"}, "[28]": {"target": "Fuc(a1-2)[Gal(a1-3)]Gal(b1-4)GlcNAc(b1-6)GalNAc", "method_in_brief": "as §1"}, "[29]": {"target": "Gal(a1-3)Gal(b1-3)GlcNAc", "method_in_brief": "as §1"}, "[30]": {"target": "Gal(a1-3)Gal(b1-3)GlcNAc(b1-6)GalNAc", "method_in_brief": "as §1"}, "[31]": {"target": "Gal(a1-3)Gal(b1-4)GlcNAc(b1-3)GalNAc", "method_in_brief": "as §1"}, "[32]": {"target": "Gal(a1-4)GlcNAc", "method_in_brief": "as §1"}, "[33]": {"target": "Gal(b1-3)Gal", "method_in_brief": "as §1"}, "[34]": {"target": "Gal(b1-3)Gal(b1-4)GlcNAc", "method_in_brief": "as §1"}, "[35]": {"target": "Gal(b1-3)GlcNAc(a1-6)Gal(b1-4)GlcNAc", "method_in_brief": "as §1"}, "[36]": {"target": "Gal(b1-3)GlcNAc(b1-2)Man", "method_in_brief": "as §1"}, "[37]": {"target": "Gal(b1-3)GlcNAc(b1-3)Gal(b1-3)GlcNAc", "method_in_brief": "as §1"}, "[38]": {"target": "Gal(b1-3)GlcNAc(b1-6)GalNAc", "method_in_brief": "as §1"}, "[39]": {"target": "Gal(b1-3)[Fuc(a1-4)]GlcNAc(b1-3)Gal(b1-3)[Fuc(a1-4)]GlcNAc", "method_in_brief": "as §1"}, "[40]": {"target": "Gal(b1-4)GlcNAc(a1-6)Gal(b1-4)GlcNAc", "method_in_brief": "as §1"}, "[41]": {"target": "Gal(b1-4)GlcNAc(b1-2)Man", "method_in_brief": "as §1"}, "[42]": {"target": "Gal(b1-4)GlcNAc(b1-3)Gal(b1-3)GlcNAc", "method_in_brief": "as §1"}, "[43]": {"target": "Gal(b1-4)GlcNAc(b1-3)Gal(b1-4)GlcNAc(b1-3)Gal(b1-4)GlcNAc(b1-2)Man(a1-3)[Gal(b1-4)GlcNAc(b1-3)Gal(b1-4)GlcNAc(b1-3)Gal(b1-4)GlcNAc(b1-2)Man(a1-6)]Man(b1-4)GlcNAc(b1-4)GlcNAc", "method_in_brief": "as §1"}, "[44]": {"target": "Gal(b1-4)GlcNAc(b1-6)GalNAc", "method_in_brief": "as §1"}, "[45]": {"target": "Gal3S(b1-3)GalNAc", "method_in_brief": "as §1"}, "[46]": {"target": "Gal3S(b1-4)Glc", "method_in_brief": "as §1"}, "[47]": {"target": "Gal3S(b1-4)[Fuc(a1-3)]GlcNAc", "method_in_brief": "as §1"}, "[48]": {"target": "Gal3S(b1-4)[Fuc(a1-3)]GlcNAc6S", "method_in_brief": "as §1"}, "[49]": {"target": "Gal4S(b1-4)GlcNAc", "method_in_brief": "as §1"}}, "note": "This excerpt belongs to a sample that is enriched for the strongest signals.", "data": [{"binder": "CLEC-6 (Homo sapiens), Q8WXI8 (protein) MGLEKPQSKLEGGMHPQLIPSVIAVVFILLLSVCFIASCLVTHHNFSRCKRGTGVHKLEHHAKLKCIKEKSELKSAEGSTWNCCPIDWRAFQSNCYFPLTDNKTWAESERNCSGMGAHLMTISTEAEQNFIIQFLDRRLSYFLGLRDENAKGQWRWVDQTPFNPRRVFWHKNEPDNSQGENCVVLVYNQDKWAWNDVPCNFEASRICKIPGTTLN", "values": [{"measurement": "glycan array binding signal (z-score)", "setting": "[1]", "result": 6.22}, {"measurement": "glycan array binding signal (z-score)", "setting": "[2]", "result": -0.176}, {"measurement": "glycan array binding signal (z-score)", "setting": "[3]", "result": -0.295}, {"measurement": "glycan array binding signal (z-score)", "setting": "[4]", "result": 0.12}, {"measurement": "glycan array binding signal (z-score)", "setting": "[5]", "result": -0.282}, {"measurement": "glycan array binding signal (z-score)", "setting": "[6]", "result": -0.276}, {"measurement": "glycan array binding signal (z-score)", "setting": "[7]", "result": -0.239}, {"measurement": "glycan array binding signal (z-score)", "setting": "[8]", "result": -0.102}, {"measurement": "glycan array binding signal (z-score)", "setting": "[9]", "result": -0.038}, {"measurement": "glycan array binding signal (z-score)", "setting": "[10]", "result": -0.328}, {"measurement": "glycan array binding signal (z-score)", "setting": "[11]", "result": -0.263}, {"measurement": "glycan array binding signal (z-score)", "setting": "[12]", "result": 6.21}, {"measurement": "glycan array binding signal (z-score)", "setting": "[13]", "result": -0.239}, {"measurement": "glycan array binding signal (z-score)", "setting": "[14]", "result": -0.077}, {"measurement": "glycan array binding signal (z-score)", "setting": "[15]", "result": -0.138}, {"measurement": "glycan array binding signal (z-score)", "setting": "[16]", "result": 1.94}, {"measurement": "glycan array binding signal (z-score)", "setting": "[17]", "result": -0.144}, {"measurement": "glycan array binding signal (z-score)", "setting": "[18]", "result": -0.077}, {"measurement": "glycan array binding signal (z-score)", "setting": "[19]", "result": -0.104}, {"measurement": "glycan array binding signal (z-score)", "setting": "[20]", "result": -0.221}, {"measurement": "glycan array binding signal (z-score)", "setting": "[21]", "result": 1.59}, {"measurement": "glycan array binding signal (z-score)", "setting": "[22]", "result": -0.166}]}, {"binder": "Cohesin-hMARCO (Homo sapiens) (protein) LDDLDAVRIKVDTVNAKPGDTVRIPVRFSGIPSKGIANCDFVYSYDPNVLEIIEIEPGDIIVDPNPDKSFDTAVYPDRKIIVFLFAEDSGTGAYAITKDGVFATIVAKVKEGAPNGLSVIKFVEVGGFANNDLVEQKTQFFDGGANVGDTTEPATPTTPVTTPTTTDDLDAASVRIVGSSNRGRAEVYYSGTWGTICDDEWQNSDAIVFCRMLGYSKGRALYKVGAGTGQIWLDNVQCRGTESTLWSCTKNSWGHHDCSHEEDAGVECSVHHHHHH", "values": [{"measurement": "glycan array binding signal (z-score)", "setting": "[1]", "result": 3.9}, {"measurement": "glycan array binding signal (z-score)", "setting": "[23]", "result": 0.78}, {"measurement": "glycan array binding signal (z-score)", "setting": "[24]", "result": -0.156}, {"measurement": "glycan array binding signal (z-score)", "setting": "[25]", "result": -0.528}, {"measurement": "glycan array binding signal (z-score)", "setting": "[26]", "result": 2.72}, {"measurement": "glycan array binding signal (z-score)", "setting": "[27]", "result": -0.358}, {"measurement": "glycan array binding signal (z-score)", "setting": "[28]", "result": -0.528}, {"measurement": "glycan array binding signal (z-score)", "setting": "[29]", "result": 11.2}, {"measurement": "glycan array binding signal (z-score)", "setting": "[30]", "result": 2.88}, {"measurement": "glycan array binding signal (z-score)", "setting": "[31]", "result": -0.296}, {"measurement": "glycan array binding signal (z-score)", "setting": "[32]", "result": -0.083}, {"measurement": "glycan array binding signal (z-score)", "setting": "[33]", "result": -0.397}, {"measurement": "glycan array binding signal (z-score)", "setting": "[34]", "result": -0.262}, {"measurement": "glycan array binding signal (z-score)", "setting": "[35]", "result": -0.309}, {"measurement": "glycan array binding signal (z-score)", "setting": "[36]", "result": -0.288}, {"measurement": "glycan array binding signal (z-score)", "setting": "[37]", "result": -0.434}, {"measurement": "glycan array binding signal (z-score)", "setting": "[38]", "result": 1.7}, {"measurement": "glycan array binding signal (z-score)", "setting": "[39]", "result": 5.33}, {"measurement": "glycan array binding signal (z-score)", "setting": "[11]", "result": -0.057}, {"measurement": "glycan array binding signal (z-score)", "setting": "[40]", "result": 0.044}, {"measurement": "glycan array binding signal (z-score)", "setting": "[41]", "result": -0.48}, {"measurement": "glycan array binding signal (z-score)", "setting": "[42]", "result": -0.462}, {"measurement": "glycan array binding signal (z-score)", "setting": "[43]", "result": 0.365}, {"measurement": "glycan array binding signal (z-score)", "setting": "[44]", "result": 1.21}, {"measurement": "glycan array binding signal (z-score)", "setting": "[45]", "result": 0.13}, {"measurement": "glycan array binding signal (z-score)", "setting": "[46]", "result": 3.03}, {"measurement": "glycan array binding signal (z-score)", "setting": "[47]", "result": -0.386}, {"measurement": "glycan array binding signal (z-score)", "setting": "[48]", "result": 3.73}, {"measurement": "glycan array binding signal (z-score)", "setting": "[49]", "result": -0.154}, {"measurement": "glycan array binding signal (z-score)", "setting": "[13]", "result": -0.215}]}]}
